In PMC4336329 (PLoS ONE, 2015):
Among all 310,000 compounds or so, about 14,000 (4.5%) showed an effect of 50% or more. Effects have a minus sign here. This excerpt belongs to a sample that is enriched for strong results.

Target: human ether-à-go-go-related gene (hERG) potassium channel (human, UniProt Q12809)
Assay: primary screen, population patch clamp on CHO cells stably expressing hERG; higher = less effect of the substance
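Note: peak tail current of the secondary pulse compared with the same well before compound.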

Sequence of human ether-à-go-go-related gene (hERG) potassium channel (Q12809 whole entry, looked up): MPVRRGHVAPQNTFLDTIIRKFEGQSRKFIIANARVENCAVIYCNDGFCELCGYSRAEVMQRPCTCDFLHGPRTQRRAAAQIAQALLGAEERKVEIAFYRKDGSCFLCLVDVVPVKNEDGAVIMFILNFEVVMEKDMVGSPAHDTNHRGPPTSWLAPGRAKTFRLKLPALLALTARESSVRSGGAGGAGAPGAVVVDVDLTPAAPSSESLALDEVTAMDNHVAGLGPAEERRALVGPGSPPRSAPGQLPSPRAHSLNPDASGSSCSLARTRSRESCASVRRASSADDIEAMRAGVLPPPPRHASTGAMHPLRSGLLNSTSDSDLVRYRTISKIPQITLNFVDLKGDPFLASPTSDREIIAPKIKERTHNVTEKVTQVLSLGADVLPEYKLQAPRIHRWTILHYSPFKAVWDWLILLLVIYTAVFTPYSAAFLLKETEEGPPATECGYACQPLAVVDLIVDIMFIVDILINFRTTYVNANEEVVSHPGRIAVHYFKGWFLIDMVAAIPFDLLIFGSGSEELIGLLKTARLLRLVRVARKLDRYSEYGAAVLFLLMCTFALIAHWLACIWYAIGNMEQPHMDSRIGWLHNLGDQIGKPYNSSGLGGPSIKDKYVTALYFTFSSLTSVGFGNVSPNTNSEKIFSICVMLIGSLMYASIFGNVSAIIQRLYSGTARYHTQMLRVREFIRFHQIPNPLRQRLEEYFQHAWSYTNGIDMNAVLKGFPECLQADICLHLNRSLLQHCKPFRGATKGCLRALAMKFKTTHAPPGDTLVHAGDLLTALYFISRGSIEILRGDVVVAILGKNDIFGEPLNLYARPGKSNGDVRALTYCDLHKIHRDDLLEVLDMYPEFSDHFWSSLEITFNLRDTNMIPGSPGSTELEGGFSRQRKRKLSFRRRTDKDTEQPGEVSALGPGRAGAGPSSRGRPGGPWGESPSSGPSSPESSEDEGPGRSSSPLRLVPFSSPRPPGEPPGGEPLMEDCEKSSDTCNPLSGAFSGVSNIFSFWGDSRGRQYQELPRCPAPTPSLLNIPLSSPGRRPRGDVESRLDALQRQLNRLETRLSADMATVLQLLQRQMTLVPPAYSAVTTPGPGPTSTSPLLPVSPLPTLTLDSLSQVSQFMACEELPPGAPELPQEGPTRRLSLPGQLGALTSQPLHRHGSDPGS

SMILES | hERG current change (%, negative = inhibition) at 10uM
Cc1ccc(S(=O)(=O)CC(=O)Nc2nc(-c3ccccc3)cs2)cc1 | -38%
Cc1noc(C)c1CSCC(=O)OCC(=O)N1CC(=O)Nc2ccccc21 | -72.4%
CN(c1ccc(C(=O)N2CCN(Cc3ccccc3)CC2)cc1)S(=O)(=O)c1ccc(Cl)cc1 | -24.9%
O=[N+]([O-])c1ccc(Oc2cnc3ccccc3n2)cc1 | 7.44%
CCN(CC)C(=O)COC(=O)c1ccc(O)cc1 | 7.43%
Cl.O=C(CN1CCN(C2CCCCC2)CC1)Nc1cccc2ccccc12 | -31.2%
CCN(c1ccccc1)S(=O)(=O)c1ccc(Oc2ccc(-n3ccnc3)cc2)nc1 | -77.4%
COc1ccccc1N1CCN(C(=O)c2cc3n(n2)C(C(F)(F)F)CC(c2ccco2)N3)CC1 (stereo not drawn) | -1.94%
Cn1cc(CN2CCC(C(O)CCc3ccccc3)CC2)c(-c2ccccc2F)n1 (stereo not drawn) | -71.3%
O=C(NCCCN1CCCC1=O)Nc1ccc(Cl)cc1 | 2.13%
O=[N+]([O-])c1ccc(/C=N\N2CCN(c3ccc(Cl)cc3)CC2)cc1 | 16.8%
COc1ccc(C(=O)Nc2ccc(CN3CCCCC3)cc2)cc1 | -40.3%
COc1ccc(CNCCc2ccc(Cl)cc2Cl)cc1 | -22.2%
CCC(C)(C)NC(=O)c1ccc(Sc2nncn2C)c([N+](=O)[O-])c1 | 3.37%
COc1ccccc1N1CCN(C2CCN(C(=O)c3cccs3)CC2)CC1 | -38.2%
COc1cc(C2C(=O)N(C3CCCC3)CC(=O)N2Cc2ccco2)ccc1OC(C)C (stereo not drawn) | -27.6%
CSCCC(NC(=O)c1ccccc1Cl)C(=O)N1CCCCCCC1 (stereo not drawn) | -6.4%
O=C(NCCN1CCCC1=O)C1CCC(=O)N(CCc2ccc(Cl)cc2)C1 (stereo not drawn) | -4.65%
Cn1c(SCC(=O)O)nc2sc3c(c2c1=O)CCC3 | 30.3%
CCOc1ccccc1N1CCN(C(=O)CC(C)(C)C)CC1 | 0.665%
Cl.Clc1ccccc1CNC1CN2CCC1CC2 (stereo not drawn) | -3.27%
CCn1c(SCC(=O)NCc2ccc3c(c2)OCO3)nnc1-c1ccncc1 | 13%
CC(C)(C)c1ccc(CS(=O)CC(O)CO)cc1 (stereo not drawn) | 19.3%

SMILES | hERG current change (%, negative = inhibition) at 10uM
CCOC(=O)c1c(C)[nH]c(C)c1S(=O)(=O)N1CCN(C(=O)c2ccco2)CC1 | 16.5%
Oc1c(Br)cc(Cl)cc1C=Nc1ccc(N2CCOCC2)cc1 | 19.6%
COc1ccccc1N1C(=O)NC(=O)C(CCc2ccncc2)(CCc2ccncc2)C1=O | -46.6%
CC(NC(=O)CCNC(=O)c1ccco1)c1ccc(F)cc1 (stereo not drawn) | 12.3%
CCOC(=O)N1CCN(C(=O)c2ccc(C)c(S(=O)(=O)N3CCCCC3)c2)CC1 | -46%
CN(Cc1ccccc1)S(=O)(=O)c1ccc(Cl)c(C(=O)O)c1 | 9.33%
COCCNC(=O)CNC(=S)N(CCCN1CCOCC1)Cc1cccs1 | 14.1%
N/C(=N\OC(=O)COc1ccccc1)c1ccccn1 | 13.6%
Fc1ccc(CNCCc2ccccc2)cc1.O=C(O)C(=O)O | -18.2%
CCN1C(=O)N[C@@H](c2cccs2)C(C(=O)OC)=C1C | 10.2%
O=c1oc2ccccc2c2c1ncn2-c1ccccc1 | -11.8%
Cc1ccc(NC(=O)Nn2cnnc2)c(C)c1 | 1.62%
Cc1ccc(Sc2ccc(S(=O)(=O)Nc3ccc(CC(=O)O)cc3)cc2)cc1C | 3.13%
O=C(Cn1cc(C(=O)COc2ccccc2)c2ccccc21)NCc1ccco1 | -0.105%
O=C(c1ccccc1)N1CCN(c2ncccn2)CC1 | 17.6%
Cc1cccc(N2CCN(Cc3nc(-c4cccc(Cl)c4)oc3C)CC2)n1 | -21%
Nc1cnc(Nc2ccc(Br)cc2)nc1N.O=S(=O)(O)O | -8.72%
S=C(NCc1ccccc1)NCc1cccc(CNC(=S)NCc2ccccc2)c1 | 21.7%
O=C1CC[C@H](OCc2ccccc2)CCN1[C@H](CSc1ccccc1)Cc1ccccc1 | -51%
CCN1C(N(C)CCc2cccs2)=N[C@@H](c2ccccc2)C(C(=O)OC)=C1C | -53.8%
Cc1ccnn1CCC(=O)N1CCCC(N2CCN(c3cccc(Cl)c3)CC2)C1 (stereo not drawn) | -30.3%
CCn1c(N2CCN(S(=O)(=O)c3ccccc3C(F)(F)F)CC2)nc2ccccc21.Cl | -39.6%
COc1ccccc1C(CNC(=O)c1ccco1)N1CCCC1 (stereo not drawn) | 1.23%

SMILES | hERG current change (%, negative = inhibition) at 10uM
O=C(Nc1ccc(N2CCCC2)cc1)c1cc2ccccc2o1 | 20.4%
Cc1ccc(C)c2[nH]c(=O)c(CN(CC3CCCO3)C(=S)NCc3ccco3)cc12 (stereo not drawn) | -24.3%
O=C(CCCC(=O)N(CC(=O)NC1CCCCC1)c1cccc(F)c1)Nc1ccccn1 | -55.3%
Cc1cc(NCCC(C)C)n2nc(C)c(-c3ccccc3)c2n1 | 1.03%
CCN(CC)CCCn1c2c(c(SCC(=O)Nc3ccc4c(c3)OCCO4)nc1=O)CCC2 | -43.4%
CCNc1nc(Oc2ccc(=O)[nH]n2)nc(SC)n1 | 8.57%
Cc1ccc(-n2nc3c(=O)n(C(C)C(=O)NCCC4=CCCCC4)nc(C)c3c2C)cc1 (stereo not drawn) | -51.4%
CCC(C)(C)n1nnnc1C(c1ccccc1F)N1CCN(C(=O)c2ccco2)CC1 (stereo not drawn) | -13.9%
CCOc1cc2[nH]c(=O)n(CCCC(=O)NCc3ccco3)c(=O)c2cc1OCC | 5.83%
CCOc1ccc(Oc2ccc(Cl)cc2N)cc1.Cl | 2.9%
COc1ccc(C(=O)NC(=S)Nc2cccnc2)cc1[N+](=O)[O-] | 4.69%
COC(=O)CN=C1OC(=O)N2C(=O)C3=C4[C@@H](C[C@H]5C(=O)N(c6ccccc6)C(=O)[C@H]5[C@H]4[C@@]12Cc1ccccc1)[C@H]1C(=O)N(c2ccccc2)C(=O)[C@H]1[C@H]3C | 4.25%
O=C(O)CCCC(=O)Nc1ccc(Cl)cc1 | 21.6%
CN1CCN(CCC(C#N)(c2ccccc2)c2ccccc2)CC1.Cl | -62.9%
CN(CC1CCCN(CCc2cccc(C(F)(F)F)c2)C1)C(=O)c1ccc2nc[nH]c2c1 (stereo not drawn) | -33.1%
Cc1ccc(N(CC(=O)NC2CCCCC2)C(=O)c2ccc(C)s2)cc1 | -11.2%
Cc1ccc(C(=O)CCC(=O)Nc2cccnc2)cc1C | 12.4%
Cc1ccnc(N2CCC(C(=O)NNC(=O)COc3cccc4ccccc34)CC2)n1 | 11.2%
OCCC#Cc1ccc(CN2CCN(C3CCCCC3)C(CCO)C2)cc1 (stereo not drawn) | -0.113%
Cc1ccc(C(=O)N(C)Cc2ccc(N3CCOCC3)cc2)cc1S(=O)(=O)NCc1ccccc1 | -55.6%
CCN1C(=O)/C(=C/C=C2/SCCN2C)SC1=S | 4.78%
CC(Oc1ccc(Br)cc1)C(=O)N1CCC(C(N)=O)CC1 (stereo not drawn) | -78.1%
O=C(CSc1ncnc2sc3c(c12)CCCC3)c1ccco1 | 6.66%

SMILES | hERG current change (%, negative = inhibition) at 10uM
CCOc1ccccc1NC(=O)C(NCC1(N2CCCCC2)CCCCC1)c1ccccc1.O=C(O)C(=O)O (stereo not drawn) | -70.9%
COc1cccc(NC(=O)c2ccc(-c3ccc([N+](=O)[O-])cc3)o2)c1 | -36.2%
CCN(CC)c1ccc(SS(=O)(=O)O)cc1 | 9.02%
CN(Cc1ccccc1)C(=O)CSc1nnc(-c2ccco2)n1-c1ccccc1 | -80.2%
O=C(CCSc1ccc(F)cc1)Nc1ccc(-n2cnnn2)cc1 | -26.4%
CC(=O)CC(=O)NC(=NC1CCCCC1)Nc1nc(C)cc(C)n1 | 7.01%
c1ccc(CN2CCC(Nc3nc(-c4ccccc4)nc4ccccc34)CC2)cc1 | -20.5%
CC(C)C(=O)NC(=S)Nc1ccccc1C(F)(F)F | 10.4%
CCn1ncc(-c2csc(N)n2)c1C | 0.511%
O=[N+]([O-])c1cccc(CN2CCC(Cc3ccccc3)CC2)c1 | -31.4%
CCOc1cc(CN2CCN(c3cccc(C(F)(F)F)c3)CC2)ccc1O | -73%
Cc1ccc(NC(=O)Cc2ccccc2Cl)cc1S(=O)(=O)N(C)C | 0.299%
COc1ccc(CN2CCN(Cc3ccc(C)cc3)C(CCO)C2)cc1OC (stereo not drawn) | -54.3%
COc1ccc(NC(=O)CSc2cn[nH]n2)cc1OC | 31.4%
COc1ccc(C(=O)NCCCCc2ccccc2)cc1 | -4.68%
CCOC(=O)N1CCC(NC(=O)C(NS(=O)(=O)c2ccc3c(c2)CCN3C(=O)CC)C(C)C)CC1 (stereo not drawn) | -6.47%
COc1ccc(CC(=O)N2CCN(c3ccccn3)CC2)cc1OC | 8.9%
CCn1cc(C(=O)N2CCN(c3ccccn3)CC2)c(=O)c2cc(S(=O)(=O)N3CCC(C)CC3)ccc21 | -55.9%
CCOC(=O)C1CCCN(C(=O)COc2ccccc2O)C1 (stereo not drawn) | -1.94%
O=C(OCc1ccccc1)N1CCOCCN(C(=O)OCc2ccccc2)CCOCC1 | -64%
COc1ccc(-c2cc(-c3ccccc3)nc3ncnn23)cc1 | -56.4%
